Source: PubChem BioAssay AID1159580 (chemical genetic matrix, 2015)
Values joined by “and” are separate entries in the source; they are usually repeats but may differ in a detail not shown here. Equal values may be shown once. The whole screen tested about 5,500 compounds, of which about 2,000 (36%) were called active. About 18% were inconclusive and are not listed. No stated cut-off is given here; in the data, active means normalized growth mostly below about 0.91 (no sharp cut-off); inconclusive means no clear call, values can overlap the other calls; inactive means mostly above about 0.92. The list shows a part of the results.

Assay: chemical genetic growth profiling, strain panel (AID 1159580);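 further: tested at 20 µM; growth read once vehicle control cultures reached saturation at 30 °C; 1 = growth at the plate median or of vehicle wells; lower values mean less growth of the strain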
Details: S. cerevisiae deletion strains, growth OD

Measured: normalized growth

O=C(CCc1ccc(O)cc1)c1c(O)cc(O)cc1O
inactive: locus YAL013W, strain DEP1, hits give low values 1.01 | locus YAL021C, strain ccr4, hits give low values 0.998 | locus YAL026C, strain drs2, hits give low values 1 | locus YAL030W, strain snc1, hits give low values 1.01 | locus YAL040C, strain CLN3, hits give low values 1.05 | locus YBL061C, strain skt5, hits give low values 1.02 | locus YBR009C, strain hhf1, hits give low values 0.992 | locus YBR021W, strain FUR4, hits give low values 1.03 | locus YBR023C, strain chs3, hits give low values 0.999 | locus YBR171W, strain sec66, hits give low values 1.02 | locus YBR229C, strain ROT2, hits give low values 0.991 | locus YBR231C, strain swc5, hits give low values 1.01 | locus YBR279W, strain paf1, hits give low values 1.01 | locus YCL011C, strain gbp2, hits give low values 1.02 | locus YCL016C, strain dcc1, hits give low values 1.01 | locus YCL029C, strain bik1, hits give low values 1 | locus YCL061C, strain MRC1 (second series), hits give low values 1.01 | locus YCL061C, strain MRC1, hits give low values 0.99 | locus YCL069W, strain vba3, hits give low values 1.02 | locus YCR088W, strain abp1, hits give low values 1.02 | locus YDL005C, strain med2, hits give low values 1.02 | locus YDL035C, strain GPR1, hits give low values 1.01 | locus YDL040C, strain nat1, hits give low values 0.997 | locus YDL074C, strain BRE1, hits give low values 0.987 | locus YDL101C, strain DUN1, hits give low values 1.01 | locus YDL134C, strain PPH21, hits give low values 1.01 | locus YDL185W, strain tfp1, hits give low values 1.01 | locus YDL192W, strain arf1, hits give low values 1.01 | locus YDR001C, strain nth1, hits give low values 1.02 | locus YDR069C, strain doa4, hits give low values 0.978 | locus YDR101C, strain arx1, hits give low values 1.02 | locus YDR137W, strain rgp1, hits give low values 1.11 | locus YDR150W, strain NUM1, hits give low values 1 and 0.988 | locus YDR159W, strain sac3, hits give low values 1.04 | locus YDR162C, strain NBP2, hits give low values 0.989 | locus YDR195W, strain ref2 1 | locus YDR297W, strain sur2, hits give low values 1 | locus YDR318W, strain mcm21, hits give low values 1.04 | locus YDR334W, strain swr1, hits give low values 1 | locus YDR335W, strain msn5, hits give low values 1.01 | locus YDR363W, strain ESC2, hits give low values 0.977 | locus YDR388W, hits give low values 1.01 | locus YDR392W, strain spt3, hits give low values 1 | locus YDR502C, strain sam2, hits give low values 0.994 | locus YEL003W, strain gim4, hits give low values 1.01 | locus YEL037C, strain rad23, hits give low values 1 | locus YEL061C, strain CIN8 (second series), hits give low values 1.02 | locus YEL061C, strain CIN8, hits give low values 0.997 | locus YER002W, strain NOP16, hits give low values 1.02 | locus YER015W, strain faa2, hits give low values 1 | locus YER016W, strain bim1, hits give low values 1.01 | locus YER110C, hits give low values 1.01 | locus YER111C, strain swi4, hits give low values 1.01 | locus YER155C, strain BEM2 (second series), hits give low values 1 | locus YER155C, strain BEM2, hits give low values 1.01 | locus YER167W, strain BCK2, hits give low values 1.02 | locus YFR010W, strain ubp6, hits give low values 0.992 | locus YGL078C, strain dbp3, hits give low values 1.01 | locus YGL086W, strain mad1, hits give low values 1.01 | locus YGL167C, strain pmr1, hits give low values 1.01 | locus YGL173C, strain kem1, hits give low values 1.02 | locus YGL227W, strain vid30, hits give low values 1.02 | locus YGL240W, strain doc1, hits give low values 1.01 | locus YGL248W, strain PDE1, hits give low values 1 | locus YGL253W, strain hxk2, hits give low values 1.02 | locus YGR078C, strain PAC10, hits give low values 0.987 and 1.01 | locus YGR135W, strain pre9, hits give low values 0.998 | locus YGR229C, strain SMI1, hits give low values 0.979 | locus YHR013C, strain ard1, hits give low values 0.99 | locus YHR027C, strain rpn1, hits give low values 1.01 | locus YHR030C, strain SLT2, hits give low values 1 and 0.997 | locus YHR079C, strain IRE1 (second series), hits give low values 1 | locus YHR079C, strain IRE1, hits give low values 0.983 | locus YHR094C, strain hxt1, hits give low values 0.999 | locus YHR129C, strain ARP1, hits give low values 0.998 | locus YHR142W, strain chs7, hits give low values 1.01 | locus YHR200W, strain rpn10, hits give low values 1.02 | locus YIL066C, strain RNR3, hits give low values 1.01 | locus YIL073C, strain SPO22, hits give low values 1.1 | locus YIL125W, strain kgd1, hits give low values 1.03 | locus YIR030C, strain dcg1, hits give low values 1.01 | locus YJL092W, strain hpr5, hits give low values 1.01 | locus YJL095W, strain BCK1 (second series), hits give low values 1.01 | locus YJL095W, strain BCK1, hits give low values 0.994 and 0.99 | locus YJL115W, strain asf1, hits give low values 1.02 | locus YJL129C, strain trk1, hits give low values 1.05 | locus YJL134W, strain LCB3, hits give low values 1.01 | locus YJL154C, strain vps35, hits give low values 1.02 | locus YJL164C, strain tpk1, hits give low values 0.984 | locus YJL166W, strain qcr8, hits give low values 1.01 | locus YJL168C, strain set2, hits give low values 0.995 | locus YJL187C, strain SWE1 (second series), hits give low values 0.995 | locus YJL187C, strain SWE1, hits give low values 1.02 | locus YJR043C, strain POL32, hits give low values 0.997 | locus YJR066W, strain TOR1, hits give low values 0.948
